Whole data set: some 2,300 compounds, median “relative growth” near 1, cut for the lowest 2% near 0.046. Only a sample is shown.
These molecules were tested on E. coli BW25113 (assay: relative growth (fraction of control); higher = less inhibition). Conditions: 50 µM.

| SMILES | relative growth |
| --- | --- |
| CNCC(O)c1ccc(O)c(O)c1.O=C(O)C(O)C(O)C(=O)O (stereo unspecified) | 1.17 |
| CCOC(=O)C(CCc1ccccc1)NC(C)C(=O)N1CCCC1C(=O)O.O=C(O)C=CC(=O)O (stereo unspecified) | 1.07 |
| COCCCOc1cc(CC(CC(N)C(O)CC(C(=O)NCC(C)(C)C(N)=O)C(C)C)C(C)C)ccc1OC.O=C(O)C=CC(=O)O (stereo unspecified) | 0.978 |
| C#CCCCCCCCCCCCC(O)CC(O)CO.C=CCCCCCCCCCCCC(O)CC(O)CO (stereo unspecified) | 0.979 |
| COc1ccc(CN(CCN(C)C)c2ccccn2)cc1.O=C(O)C=CC(=O)O | 1.09 |
| CN1CCC(=C2c3ccccc3CCc3sccc32)CC1.O=C(O)CC(O)C(=O)O | 1.07 |
| CC(C)=CCCC(C)C1CCC2(C)C3=C(CCC12C)C1(C)CCC(O)C(C)(C)C1CC3 (stereo unspecified) | 0.918 |
| CCC1OC(=O)C(C)C(OC2CC(C)(OC)C(O)C(C)O2)C(C)C(OC2OC(C)CC(N(C)C)C2O)C(C)(O)CC(C)C(=O)C(C)C(O)C1(C)O (stereo unspecified) | 0.394 |
| C[N+]1(CCCCC[N+]2(C)CCCC2)CCCC1.O=C([O-])C(O)C(O)C(=O)O.O=C([O-])C(O)C(O)C(=O)O | 0.992 |
| OCC(O)C(O)C(O)CO (stereo unspecified) | 0.987 |
| CN(C)CCOC(C)(c1ccccc1)c1ccccn1.O=C(O)CCC(=O)O (stereo unspecified) | 0.787 |
| CN(C)CCC(c1ccccc1)c1ccccn1.O=C(O)C=CC(=O)O (stereo unspecified) | 0.966 |
| O=c1ccc2ccccc2o1 | 1.09 |
| CN(C)CCOC(c1ccc(Cl)cc1)c1ccccn1.O=C(O)C=CC(=O)O (stereo unspecified) | 0.986 |
| NC(CO)(CO)CO.O=C(c1ccccc1)c1ccc2n1CCC2C(=O)O (stereo unspecified) | 0.914 |
| CCN(CC)CCc1nc(-c2ccccc2)no1.O=C(O)CC(O)(CC(=O)O)C(=O)O | 0.968 |
| CC(C)NCC(O)COc1ccc(COCCOC(C)C)cc1.O=C(O)C=CC(=O)O (stereo unspecified) | 1.04 |
| CN1CCCC1CCOC(C)(c1ccccc1)c1ccc(Cl)cc1.O=C(O)C=CC(=O)O (stereo unspecified) | 1.01 |
| CN1CCCC1c1cccnc1.O=C(O)C(O)C(O)C(=O)O.O=C(O)C(O)C(O)C(=O)O (stereo unspecified) | 1.14 |
| C[N+](C)(C)CCO.Cn1c(=O)c2[n-]cnc2n(C)c1=O | 1.06 |
| CN(C)CCOc1ccc(C(=C(CCCl)c2ccccc2)c2ccccc2)cc1.O=C(O)CC(O)(CC(=O)O)C(=O)O | 0.722 |
| Cc1c(OCC(F)(F)F)ccnc1CS(=O)c1nc2ccccc2[nH]1 (stereo unspecified) | 1.01 |
| NCC(O)c1ccc(O)c(O)c1.O=C(O)C(O)C(O)C(=O)O (stereo unspecified) | 1.12 |
| CN(C)CCC(c1ccc(Br)cc1)c1ccccn1.O=C(O)C=CC(=O)O (stereo unspecified) | 1.04 |
| COc1ccc2c3c1OC1CC(O)C=CC31CCN(C)C2 (stereo unspecified) | 0.936 |
| CN1CCCN=C1C=Cc1cccc(O)c1.O=C(O)c1cc2ccccc2c(Cc2c(O)c(C(=O)O)cc3ccccc23)c1O | 1.1 |

Reference: published antibiotic growth screens (doi:10.1016/j.cell.2020.01.021)
